# ChEMBL document CHEMBL4513216, “Probing the Open Global Health Chemical Diversity Library for Multistage-Active Starting Points for Next-Generation Antimalarials” (ACS Infect Dis, 2020)
# Among all 68,000 compounds or so, about 2,700 (4%) showed an effect of 50% or more. Only a selection was taken, and strong results are over-represented in it overall.
# Test system: Plasmodium berghei
# Test: Screen against P. berghei liver stage (PbLuc), transformed with Luciferase, at 2uM
# Format: functional, HepG2
# Conditions: tested at 2 uM
row,Compound,INHIBITION [%]
1,COc1cc(S(=O)(=O)N2CCc3ccccc32)cc(C(=O)O)c1OC,12.65
2,CCN1CCN(Cc2ccnc(-c3cccnc3)n2)CC1,15.58
3,COc1cc(N2CCC3(CCCN(C(=O)c4cccnc4)C3)C2)ncn1 (centres undefined),-15.29
4,CN1CCc2ncc(CNc3cc(N(C)C)ncn3)n2CC1,-14.45
5,Cc1noc(C)c1CN(C)Cn1c(=O)oc2ccccc21,-5.31
6,COc1ccc(NC(=O)NC(C)Cn2cccn2)cn1 (centres undefined),-40.27
7,Cc1cc(C)n(CC2CN(CC(=O)N3CCC3)CCO2)n1 (centres undefined),-9.17
8,COc1ccc(-c2cnc(CN3CCn4c(C)nnc4C3)o2)cc1,-19.76
9,OC1(CNc2cccc(F)c2)CCNCC1,-14.66
10,Cc1ccc(N2CCN(C(=O)CCc3n[nH]c(C)n3)CC2=O)cc1,19.75
11,COc1c(CNC2CCCOc3ccccc32)c(C)nn1C (centres undefined),-18.88
12,O=C(Cn1ccc(=O)[nH]c1=O)NCc1cccnc1OCC(F)(F)F,51.76
13,Cc1cccc(CC(=O)N2CCOCC2c2c(C)n[nH]c2C)c1 (centres undefined),37.57
14,NC(=O)NC(=O)C(c1ccccc1)N1CCN(Cc2ccccc2)CC1 (centres undefined),16.8
15,CC(=O)N1CCC(C(=O)NCc2ncc(-c3ccccc3)o2)CC1,45.67
16,CCN(CC1CCOCC1)C(=O)C1CC(=O)N(Cc2cccnc2)C1 (centres undefined),10.83
17,Cc1cc(C)cc(C(C)NCc2nnc(C)s2)c1 (centres undefined),38.67
18,Cc1cc(C(=O)N2CCc3c(CN(C)C)nn(C)c3C2)[nH]n1,28.2
19,Cc1noc(C(C)N2CCN(CCn3ccccc3=O)CC2)n1 (centres undefined),25.78
20,O=C([C@H]1C[C@H]2OCC[C@H]2N(C(=O)c2cnccn2)C1)N1CCCCO1,-1.69
21,CC[C@@H](CO)NC(=O)c1coc(COc2ccc(OC)cc2)n1,53.26
22,CCc1ccc(CN(C)Cc2nc(COc3ccccc3)no2)nc1,64.2
23,CCC[C@@H]1CN(Cc2cc3c(cc2OC)OCCO3)C[C@H]1C(=O)O,19.59
24,CNC(=O)NC(=O)CCN1CCN(c2nccs2)CC1,27.2
25,O=C(c1nc2sccn2c1-c1ncc[nH]1)N1CCCCC1,-1.65
26,COc1c(CNC2CCN(c3ccccn3)CC2)c(C(C)C)nn1C,-11.2

row,Compound,INHIBITION [%]
1,CC(C)COC1CCN(C(=O)c2ccc(C(F)(F)F)[nH]c2=O)CC1,-24.73
2,CCn1c(CN(C)C)nnc1C1CCN(Cc2ccncc2)CC1,11.74
3,c1cncc(CN2CCn3cc(Cn4cccn4)nc3C2)c1,15.39
4,CCn1ccnc1CN1CCN(c2ncnc3ccsc23)CC1C (centres undefined),-115.54
5,c1ccn(Cc2nnc3n2CCCN(c2cnccn2)C3)c1,-11.68
6,O=c1[nH]c(-c2ccc(F)cc2)nc2c1CCNC2,53.66
7,CCCc1nnsc1C(=O)N1CCCC1(C)C(=O)N1CCOCC1 (centres undefined),5.76
8,CC(C)Cc1cc(C(=O)NCc2nnc[nH]2)[nH]n1,16.6
9,O=C(NCC(O)c1ccc(F)c(F)c1)c1cccnc1O (centres undefined),-38.85
10,CCC(O)CN1CCN(C(=O)c2ccn(-c3ccccc3)n2)CC1 (centres undefined),14.97
11,COc1c(CNC(C)C(=O)NC2CCCC2)c(C)nn1C (centres undefined),60.34
12,CCOC(=O)N1CCN(c2nc(NCCCO)c3ccccc3n2)CC1,7.14
13,CN(C)C(=O)c1cc2c(nc1NCC1CC1)CCNCC2,43.06
14,CC(C)[C@@H]1CN(C(=O)NCc2ccco2)C[C@H]1NS(=O)(=O)N(C)C,28.95
15,CCC[C@@H]1CN(c2ncnc3sccc23)C[C@H]1C(=O)O,51.48
16,COC(=O)NCC1CCC2(CCNCC2)O1 (centres undefined),61.7
17,Cn1nnc2c(N3CC(C(=O)NCc4cccs4)C3)ncnc21,41.71
18,CCOC1CCC2(CCN(C(=O)c3c[nH]cn3)CC2)c2ccccc21 (centres undefined),28.46
19,COCCN(Cc1cnn(C)c1)Cc1ccc(C)o1,12.58
20,Cc1occc1C(=O)N1CCn2c(COCC3CC3)cnc2C1C (centres undefined),-5.65
21,CN1CCN(Cc2nnc(C3CCN(C4CCCCC4)CC3)n2C)CC1,26.81
22,CC(C)c1nnc2n1CCN(C(=O)c1cccc(C(F)(F)F)c1)C2,15.31
23,COc1cc(OC)cc(C(=O)N(C)Cc2nnc3ccccn23)c1,34.39
24,COC(=O)N1CCCC(NC(=O)NCc2ccc(C)nc2)C1 (centres undefined),22.07
25,CN(C(=O)c1cccn1C)C1CCC(NC(=O)OC(C)(C)C)CC1 (centres undefined),62.51
26,Cc1cc(C)c2c(c1)NC(=O)C2CC(=O)O (centres undefined),33.22

row,Compound,INHIBITION [%]
1,Cc1cnn(CC2CCCCN2CCCS(N)(=O)=O)c1 (centres undefined),8.1
2,CC(=O)N1CC[C@H]2OCC[C@@]2(C(=O)NCCc2ccccn2)C1,7.55
3,Cc1ncsc1CCC(=O)NC1CCN(c2ccc(Cl)nn2)CC1,2.04
4,CC(Cn1ccnc1)NC(=O)N1CCN(Cc2cccnc2)CC1 (centres undefined),-36.13
5,CC(=O)N1CCCN(C(=O)c2cnn(-c3ccccc3Cl)c2)CC1,82.5
6,Cc1n[nH]c(C)c1-c1nccnc1CC1CCCN(C)C1 (centres undefined),31.98
7,Cc1ncc(CN2CCCC(c3nc4ccccc4n3C(C)C)C2)s1 (centres undefined),61.57
8,Cc1noc([C@H]2C[C@H]3OCC[C@H]3N(S(C)(=O)=O)C2)n1,25.58
9,CCc1ncc2c(n1)CN(Cc1nnc(C(C)C)o1)CC2,46.76
10,COCCN1C(=O)[C@@H]2CC[C@H]1CN(c1nccc(C)n1)C2,-1.56
11,c1cnn(C[C@@H]2C[C@@H]3CN(CC4CC4)CC[C@@H]3N2c2nccs2)c1,-11.68
12,COC1CCN(C(=O)Cn2ncc(N3CCCCC3)cc2=O)C1 (centres undefined),11.69
13,CC(C)OC(=O)N1CCCCC1CCn1cccn1 (centres undefined),29.71
14,O=C(c1ccc[nH]1)N1CCc2onc(COc3cccnc3)c2C1,-39.67
15,Cc1ccc(C(C(=O)N(C)CCc2cn[nH]c2)N(C)C)cc1 (centres undefined),69.67
16,COc1cccc(Cn2cc(N3C(=O)[C@H]4CCCC[C@H]4C3=O)cn2)c1,-3.8
17,CN1CCc2[nH]cnc2C12CCN(C(=O)CCc1cccs1)CC2,46.51
18,CSc1ncccc1C(=O)NCc1ccc(N(C)C)cc1,10.65
19,CS(=O)(=O)NCCN1CCSCC1c1ccc(Cl)cc1 (centres undefined),36.28
20,CCC(=O)NC(C)c1ccccc1C (centres undefined),-6.19
21,COc1cc2c(cc1OC)CN(C(=O)NC(C)c1nncn1C)CC2 (centres undefined),-23.92
22,Cc1cc(N2CCN(C3CCSCC3)CC2)n2nc(C)c(C)c2n1,39.51
23,COc1ncccc1-c1nc(-c2ccccn2)nn1C1CCS(=O)(=O)C1 (centres undefined),19.12
24,Cn1cc(C(=O)NCc2cn3c(n2)CN(Cc2ccccn2)CC3)cn1,53.98
25,CC(C)c1nccn1C1CCCN(C(=O)c2ccc3nncn3c2)C1 (centres undefined),72.31
26,Cc1cc(N2CCC(O)(CN(C)C(=O)CCN)C2)c2cnccc2n1 (centres undefined),-17.65

row,Compound,INHIBITION [%]
1,COc1ccc(NC(C)=O)cc1OCc1cccnc1,5.44
2,Cn1nc2c(cc1=O)CN(c1ncnc3ccsc13)CC2,-37.96
3,COC[C@]12COC[C@H]1CN(C(=O)c1ccc(F)cc1C)C2,57.85
4,Cc1cnn(CC2CN(Cc3nc(-c4cccnc4)no3)CCO2)c1 (centres undefined),12.75
5,CN(CC(O)C1CC1)C(=O)Nc1ccc(F)c(-n2cccc2)c1 (centres undefined),42.76
6,CC(=O)N1CCC2(CC1)CN(C)C(=O)C[C@H]2C(F)(F)F,64.92
7,CC(C(=O)Nc1ccnn1C(C)C)N1CCN(Cc2ccon2)CC1 (centres undefined),62
8,CCn1cc(S(=O)(=O)N2CCC3(CCCN(CC4CCC4)C3=O)C2)cn1 (centres undefined),13.58
9,CCS(=O)(=O)CCN1CCCC1c1noc(C)n1 (centres undefined),49.02
10,c1csc(CN2Cc3nccn3CC(Cn3cncn3)C2)c1 (centres undefined),54.62
11,Nc1cc(C(=O)N2CCC(Oc3cccc(C(F)(F)F)c3)CC2)ccn1,72.05
12,O=C(O)c1cc(-c2ccoc2)cc(S(=O)(=O)N2CCSCC2)c1,7.09
13,CSc1ccc(NCC(=O)NCC(=O)N2CCCC2)cc1F,-30.18
14,COc1ccc(CN2CC[C@H]3O[C@@H](C(=O)NCC4CC4)CC[C@H]32)cc1,44.4
15,CCn1c(CN2CCCC2)nnc1C1CCN(Cc2cccnc2)CC1,-35.07
16,CC(C)Nc1nc2c(c(N(C)C)n1)CCN(Cc1nccn1C)CC2,28.11
17,O=C(CC1CCc2ccccc21)NC1(C(=O)O)CCOCC1 (centres undefined),0.54
18,CC(C)N(C)S(=O)(=O)N1CCCC1CC(=O)c1cccs1 (centres undefined),2.71
19,C[C@@H]1C[C@@H]2CCN(Cc3ccccn3)C[C@H]2O1,2.98
20,COc1ncc(NCc2cccc(C#N)c2)cc1C(N)=O,-7.69
21,O=C1N(c2cccnc2)CCC12CCCN(Cc1ccoc1)C2 (centres undefined),16.39
22,COc1ccc(NC(=O)NCCCn2nc3ccccn3c2=O)cc1,-12.82
23,CC(C)(CCS(C)(=O)=O)CNc1ccc2ccc(F)cc2n1,50.93
24,CCCC(NC(=O)c1cncc(C)c1)c1nnn[nH]1 (centres undefined),-10.41
25,Cc1cc(N2CCOC(C(F)(F)F)C2)nc(-c2ccccc2O)n1 (centres undefined),-43.28
26,COc1cccc(S(=O)(=O)NC(=O)CCC2CCCC2)c1,37.68
